Screening data (PubChem)
TDP1 cell noCPT: qHTS for Inhibitors of human tyrosyl-DNA phosphodiesterase 1 (TDP1): qHTS in cells in absence of CPT. hit rate 15% among 420,000. DT40 Tdp1-/- hTDP1 cells, no CPT, ATP luminescence, 48 h. Potency, µM (doses to about 46.2 µM), for the others: at the highest dose activity change, negative = growth inhibition, actives largely listed as inhibitors. AID 686978, 2013; also: nearly all actives have a fitted effect of over 55% in size
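Cells were dispensed at 400 per well, compounds added by pin tool, plates incubated ≥48 hr at 37 °C, then CellTiter-Glo added for 30 min at room temperature before luminescence reading. Line: DT40 Tdp1-/- complemented with hTDP1; camptothecin omitted.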
KB-V1 cytotox: kills drug-selected multidrug resistant KB-V1 cells. KB-V1 MDR cells viability, CellTiter-Glo, 72 h. Potency, µM (highest dose often 46.1 µM), most hits filed as cytotoxic. hit rate 3.4% among 400,000. AID 1347076; also: nearly all actives have a fitted effect of over 60% in size
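Cells of the MDR subline KB-V1 are plated, dosed with compound at multiple concentrations, and incubated 72 h at 37 degrees C; CellTiter-Glo is then added and luminescence read after 10 min.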
HT1080-NT tox: kills 2HG-producing HT-1080-NT fibrosarcoma cells; HT-1080-NT fibrosarcoma viability, CellTiter-Glo ATP luminescence, 48 h; AID 686970; Potency, µM (doses to about 46.1 µM), for the others: at the top dose activity, negative = less viability, actives largely listed as cytotoxic; hit rate 1.6% among 360,000;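 also: NT is the 2HG producing partner of a matched IDH1 knockdown line; 0% = DMSO-treated cells and -100% = media-only wells without cells; nearly all actives have a fitted effect of over 55% in size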
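Fibrosarcoma NT cells, 750 per well in 5% FBS RPMI, were exposed to compound for 48 hours. Viability: CellTiter-Glo luminescence.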
DT40 TDP1 CPT: DT40-hTDP1 cell growth loss with CPT; Potency, µM (top dose mostly 46.2 µM), for inactives: at the top dose activity change, negative = growth inhibition, hits mostly inhibitors; hit rate 12% among 420,000; chicken DT40 Tdp1-/-;hTDP1 cells + 20 nM CPT, ATP luminescence, 48 h; also: nearly all actives have a fitted effect of over 55% in size
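Chicken DT40 Tdp1-/- cells stably complemented with human TDP1 were seeded at 400 cells/well in medium containing 20 nM camptothecin, exposed to pin-transferred compounds, and grown at 37 °C for at least 48 hr. Viability was read as ATP luminescence.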
HT1080 IDH1KD tx: toxicity to HT-1080 IDH1 knockdown cells (counter line). HT-1080 IDH1 knockdown viability, ATP luminescence, 48 h. Potency, µM (highest dose often 46.1 µM), inactives show at the top dose activity, negative = toxicity, usual class: cytotoxic. hit rate 2% among 360,000;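 also: 0% = DMSO wells and -100% = cell-free medium wells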
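In this qHTS, HT-1080 cells depleted of IDH1 are exposed for 48 h at 37 °C to compound titrations. Toxicity is scored from CellTiter-Glo luminescence, with DMSO as full viability and medium alone as none.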
KB-3-1 tox: kills parental KB-3-1 adenocarcinoma cells | hit rate 1.4% among 400,000 | KB-3-1 viability, CellTiter-Glo ATP luminescence, 72 h | Potency, µM (titrated, usually from 46.1 µM), actives largely listed as cytotoxic | AID 1347075; also: nearly all actives have a fitted effect of over 60% in size
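Cells are dispensed, compounds pinned in, plates held at 37 °C for 72 h, then CellTiter-Glo is added and luminescence read after 10 minutes. Cell line: parental KB-3-1 in phenol-red-free DMEM, 10% FBS.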
* marks the source's active call; other numbers are inactive results. Rows were chosen to be rich in hits. Some 19% of all compounds tested hit in one or more screens of this group. Calls follow the shape of the dose curve; as a rule, active = well fitted curve in the direction sought with a large enough effect; inconclusive = small, poorly fitted or top-dose-only effect, or another doubt; inactive = no such curve, though single readings can be large; an effect the other way counts as inactive or inconclusive. Unless noted, % is scaled to controls: 0 for no effect and ±100 for the full control effect; potency is read from the fitted curve at half-maximal effect.

What do the screens show for `C[C@@H]1NC(=O)N[C@@H]1CCCCCC(=O)O`?
TDP1 cell noCPT: -12%; KB-V1 cytotox: inactive; HT1080-NT tox: inconclusive; DT40 TDP1 CPT: -14%; HT1080 IDH1KD tx: inconclusive; KB-3-1 tox: inconclusive

What do the screens show for `O=C(O/C(=C/c1ccccc1)C(F)(F)F)c1ccccc1`?
TDP1 cell noCPT: -1%; KB-V1 cytotox: inconclusive; HT1080-NT tox: 6%; DT40 TDP1 CPT: 5%; HT1080 IDH1KD tx: 20%; KB-3-1 tox: inactive

What do the screens show for `CCCCN(C(=O)C(C)(C)Oc1ccc(Cl)cc1)c1c(N)n(CCC)c(=O)[nH]c1=O`?
TDP1 cell noCPT: inconclusive; KB-V1 cytotox: inconclusive; HT1080-NT tox: 9%; DT40 TDP1 CPT: -16%; HT1080 IDH1KD tx: 7%; KB-3-1 tox: inactive

Results for Nc1ccc2oc(-c3ccc4nc[nH]c4c3)nc2c1 ?
TDP1 cell noCPT: 10µM*; KB-V1 cytotox: inactive; HT1080-NT tox: -3%; DT40 TDP1 CPT: 21µM*; HT1080 IDH1KD tx: -15%; KB-3-1 tox: inactive

Results for CC12CCC(C(=O)N3CCN(C(c4ccccc4)c4ccccc4)CC3)(OC1=O)C2(C)C (configuration not stated) ?
TDP1 cell noCPT: 18µM*; KB-V1 cytotox: inactive; HT1080-NT tox: 4%; DT40 TDP1 CPT: inconclusive; HT1080 IDH1KD tx: -16%; KB-3-1 tox: inactive

Results for COc1ccc(Cl)cc1N(CC(=O)N/N=C/c1ccc(OC(C)C)cc1)S(=O)(=O)c1ccc(C)c([N+](=O)[O-])c1 ?
TDP1 cell noCPT: -19%; KB-V1 cytotox: inactive; HT1080-NT tox: 9%; DT40 TDP1 CPT: -16%; HT1080 IDH1KD tx: 15%; KB-3-1 tox: inactive

Results for Cc1ccc(C(=O)Nc2cccc([N+](=O)[O-])c2)cc1S(=O)(=O)Nc1ccc(NC(=O)c2ccccc2)cc1 ?
TDP1 cell noCPT: 16µM*; KB-V1 cytotox: inactive; HT1080-NT tox: -1%; DT40 TDP1 CPT: 16µM*; HT1080 IDH1KD tx: -2%; KB-3-1 tox: inactive

Results for O=C(NC(=S)NC1CCS(=O)(=O)C1)c1ccccc1 (configuration not stated) ?
TDP1 cell noCPT: 6%; KB-V1 cytotox: inconclusive; HT1080-NT tox: 3%; DT40 TDP1 CPT: 2%; HT1080 IDH1KD tx: 7%; KB-3-1 tox: inconclusive

How did COc1ccc2c(=O)c3c(=O)n(Cc4ccco4)c(-c4ccc(C)cc4)nc3oc2c1 do in these assays?
TDP1 cell noCPT: inconclusive; KB-V1 cytotox: inactive; HT1080-NT tox: 7%; DT40 TDP1 CPT: inconclusive; HT1080 IDH1KD tx: 3%; KB-3-1 tox: inactive

What do the screens show for `Cc1ccc(S(=O)(=O)Oc2ccccc2/C=C2\SC(=O)NC2=O)cc1`?
TDP1 cell noCPT: -15%; KB-V1 cytotox: inactive; HT1080-NT tox: 21µM*; DT40 TDP1 CPT: 8%; HT1080 IDH1KD tx: -26%; KB-3-1 tox: inactive

What do the screens show for `CC(C)C(c1nnnn1C(C)(C)C)N1CCC(Cc2ccccc2)CC1` (configuration not stated)?
TDP1 cell noCPT: inconclusive; KB-V1 cytotox: inconclusive; HT1080-NT tox: 0%; DT40 TDP1 CPT: inconclusive; HT1080 IDH1KD tx: -10%; KB-3-1 tox: inactive

How did CCCCCCNC(=O)c1c(O)c2ccccc2[nH]c1=O do in these assays?
TDP1 cell noCPT: 13µM*; KB-V1 cytotox: inactive; HT1080-NT tox: 15%; DT40 TDP1 CPT: inconclusive; HT1080 IDH1KD tx: 13%; KB-3-1 tox: inactive

How did CC(=O)CCc1ccc(OCCCCN2CCC(Cc3ccccc3)CC2)cc1 do in these assays?
TDP1 cell noCPT: -24%; KB-V1 cytotox: inconclusive; HT1080-NT tox: -4%; DT40 TDP1 CPT: 2%; HT1080 IDH1KD tx: -22%; KB-3-1 tox: inactive

What do the screens show for `CC(=O)c1ccccc1N(C(=O)c1ccco1)C(C(=O)NC1CCCC1)c1ccc(C)cc1` (configuration not stated)?
TDP1 cell noCPT: -22%; KB-V1 cytotox: inactive; HT1080-NT tox: 5%; DT40 TDP1 CPT: -10%; HT1080 IDH1KD tx: -4%; KB-3-1 tox: inactive

Results for O=C(NCCc1nc2ccccc2n1CCCOc1ccc2ccccc2c1)C1CCCCC1 ?
TDP1 cell noCPT: 11µM*; KB-V1 cytotox: inactive; DT40 TDP1 CPT: inconclusive; KB-3-1 tox: inactive

What do the screens show for `COc1ccc(/C=N/NC(=O)CC2N=C(Cc3ccccc3)NNC2=O)cc1OC` (configuration not stated)?
TDP1 cell noCPT: -20%; KB-V1 cytotox: inactive; HT1080-NT tox: -2%; DT40 TDP1 CPT: -23%; HT1080 IDH1KD tx: 18%; KB-3-1 tox: inactive

Results for CC1Cc2cc(S(=O)(=O)NCc3ccc(F)cc3)ccc2N1C(=O)C1CCC1 (configuration not stated) ?
TDP1 cell noCPT: 2.9µM*; DT40 TDP1 CPT: inconclusive

Results for Cc1cc(C(F)(F)F)nn1Cc1n[nH]c(=S)n1-c1cccc(Cl)c1 ?
TDP1 cell noCPT: 0%; KB-V1 cytotox: inconclusive; HT1080-NT tox: 6%; DT40 TDP1 CPT: -13%; HT1080 IDH1KD tx: 4%; KB-3-1 tox: inactive

What do the screens show for `O=C(NCC1CCN(c2ccc(S(=O)(=O)N3CCOCC3)cc2)CC1)Nc1ccccc1F`?
TDP1 cell noCPT: 21µM*; KB-V1 cytotox: inconclusive; HT1080-NT tox: 1%; DT40 TDP1 CPT: inconclusive; HT1080 IDH1KD tx: 0%; KB-3-1 tox: inactive

How did O=[N+]([O-])c1cc(Cl)c2cccnc2c1O do in these assays?
TDP1 cell noCPT: 18µM*; KB-V1 cytotox: inconclusive; HT1080-NT tox: inconclusive; DT40 TDP1 CPT: inconclusive; HT1080 IDH1KD tx: inconclusive; KB-3-1 tox: inconclusive

Results for Cc1ccc(S(=O)(=O)N2CCN(C(=O)Cc3ccc(S(=O)(=O)N4CCOCC4)s3)CC2)cc1 ?
TDP1 cell noCPT: -19%; KB-V1 cytotox: inactive; HT1080-NT tox: -3%; DT40 TDP1 CPT: -19%; HT1080 IDH1KD tx: -4%; KB-3-1 tox: inactive

What do the screens show for `Cc1ccc(C(=O)N2CC(=O)NC(=O)C2)cc1`?
TDP1 cell noCPT: 4%; KB-V1 cytotox: inactive; HT1080-NT tox: 13%; DT40 TDP1 CPT: 6%; HT1080 IDH1KD tx: 6%; KB-3-1 tox: inactive

What do the screens show for `O=C(Nc1ccc(-n2cccc2)cc1)C1CC1`?
TDP1 cell noCPT: 9.2µM*; KB-V1 cytotox: inactive; HT1080-NT tox: 0%; DT40 TDP1 CPT: 9.2µM*; HT1080 IDH1KD tx: 0%; KB-3-1 tox: inactive
